# Source: PubChem
# The full list was thinned out, with hits kept by preference.
# Algae TAG accum: algal TAG accumulation induction | AID 1159537 | 0.84% of 44,000 active | Chlamydomonas reinhardtii TAG, Nile Red fluorescence, 72 h | calls only at 10 µM (by protocol); call rule not given here;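 note: hits raise Nile Red signal meaning more stored TAG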
# Numbers without * were called inactive; i = inactive; + = active, no number.
SMILES,Algae TAG accum
C=CCn1c(SCC)nnc1-c1ccc([N+](=O)[O-])cc1,i
CCOc1ccc(OCCOCCN2CCN(C)CC2)cc1,i
COc1ccc(CN2CCN(Cc3ccccc3)CC2)c(OC)c1OC,+
CCC(=O)Nc1ccc(NC(=O)c2cc(Cl)ccc2OC)cc1,i
Cc1ccc(OCC(=O)Nc2ccc(C(=O)Nc3nccs3)cc2)cc1C,i
CCOc1c(Cl)cc(C(=O)Nc2cccc([N+](=O)[O-])c2)cc1Cl,+
C=CCNC(=O)c1ccccc1C(=O)c1ccccc1,i
CCN(CC)CC#CC(O)c1ccccc1 (stereo unspecified),i
COc1ccc(/C=C/C(=O)Nc2ccc(NC(=O)c3ccco3)c(OC)c2)cc1,i
O=C(O)C(=O)NCC1(c2ccccc2)CCCC1,i
O=C(COc1ccc(Br)cc1Cl)Nc1cccc(F)c1,i
O=C(COc1ccc(Br)cc1)Nc1cc(Cl)ccc1Cl,i
N#C/C(=C\c1c(F)c(F)c(F)c(F)c1F)c1nc2ccccc2[nH]1,i
Cc1cc(Br)ccc1OCCCCN1CCOCC1,i
CC(C)(Oc1ccc(Cl)cc1)C(=O)Nc1ccc(Br)cc1F,+
Fc1ccccc1CSc1nc2ncccc2[nH]1,i
COc1ccc(Cc2nnc(NC(=O)Cc3ccc(Br)cc3)s2)cc1,i
OCCN1CCN(C2CCCCCCC2)CC1,i
CC(=O)N1CCN(Cc2ccccc2Cl)CC1,i
N#Cc1c(-n2ncnc2-c2cccnc2)sc2c1CCCCC2,+
COc1ccc(CNCc2ccc(C)cc2C)c(OC)c1,i
COc1nccnc1NS(=O)(=O)c1ccc(NC(=O)c2c(Cl)cccc2Cl)cc1,i
COc1ccc(Br)cc1C(=O)Nc1ccc([N+](=O)[O-])cc1C,i
COc1ccc(NC(=Nc2nc(C)cc(=O)[nH]2)NC(=O)c2cccc(Cl)c2)cc1,i
Cc1ccccc1NC(=O)CCCc1ccccc1,i
SMILES,Algae TAG accum
C1=CC2CC1CC2CN1CCN(Cc2ccccc2)CC1 (stereo unspecified),+
CCOc1ccc(C(=O)NCCNC(=O)c2ccc(OCC)cc2)cc1,+
Cc1ccc(/C=C(\C#N)c2nc(-c3ccc(C)cc3)cs2)cc1,i
NC(=O)c1cc(-c2ccccc2)sc1NC(=O)c1ccc(OC(F)F)cc1,+
CCOc1ccc(C(O)=C2C(=O)C(=O)N(c3nnc(C)s3)C2c2ccccc2F)cc1 (stereo unspecified),i
CN1CCN(CCOCCOc2ccc(Cl)cc2C(C)(C)C)CC1,i
COc1ccc(C(=O)Nc2nc(-c3ccc(F)cc3)cs2)cc1OC,i
Cc1ccc(OCC(O)CN2CCCCC2)c(C)c1 (stereo unspecified),i
CCOc1ccc(C2=CSC3=NCCN23)cc1,+
Cc1ccc(S(=O)(=O)NCCCN2CCOCC2)cc1,i
O=C(c1ccc(F)cc1)N1CCCCCC1,i
C=CCc1ccccc1OCC(O)CN1C(C)CCCC1C (stereo unspecified),i
O=C(CSc1nnnn1-c1ccccc1)NN1C(=O)c2ccccc2C1=O,i
c1ccc(CN2CCC(NC3C4CC5CC(C4)CC3C5)CC2)cc1 (stereo unspecified),i
O=C(c1ccccc1Sc1ccc([N+](=O)[O-])cc1)N1CCCCCC1,i
CC1(C)CC(NC(=O)Cc2ccccc2[N+](=O)[O-])CC(C)(C)N1,+
NNC(=O)C(=O)Nc1ccc(Cl)cc1,i
COc1cccc(OC)c1C(=O)N1CCN(Cc2ccccn2)CC1,i
Cn1c(=O)c([N+](=O)[O-])c(N2CCN(C(=O)c3ccccc3)CC2)c2ccccc21,i
CCN1CCN(C(=O)c2ccc(Cl)cc2[N+](=O)[O-])CC1,i
CN(C)CCCN1C(=O)C(O)=C(C(=O)c2ccco2)C1c1ccncc1 (stereo unspecified),i
Cc1ccccc1NC(=O)CCCN1C(=O)c2ccccc2C1=O,i
O=C(CN1CCN(c2ccc([N+](=O)[O-])c(N3CCCC3)c2)CC1)N1CCOCC1,i
Cc1cccc(N2CCN(C(=O)C3CCN(CC4CCCCC4)CC3)CC2)c1C,+
Cc1cc(Br)ccc1OCCCCN1CCN(C)CC1,+
SMILES,Algae TAG accum
CN(c1ccc(C(=O)NC2CCCCCC2)cc1)S(=O)(=O)c1ccccc1,+
CCC(C)c1ccccc1OCCOCCN1CCCC1 (stereo unspecified),i
Cc1nc2cc(Cl)ccc2n1Cc1ccccc1,i
COc1ccc(N2CCN(Cc3ccoc3)CC2)cc1,i
Ic1cccc(-c2nc(-c3ccncc3)no2)c1,i
OC(CNCCc1ccccc1)c1ccccc1 (stereo unspecified),+
O=C(N[C@H]1C[C@@H]2CC[C@H]1C2)c1c(Cl)cccc1Cl,i
NNc1ccc(Oc2ccccc2)c(S(=O)(=O)O)c1,i
CCOc1ccc(CN2CCC(C(=O)N3CCCCC3)CC2)cc1,i
O=C(Nc1ccccc1C(=O)NCc1cccnc1)c1ccc(F)cc1,i
COc1cc(C(=O)Nc2cccc(NC(=O)c3ccccc3)c2)cc(OC)c1OC,i
CC(C)Oc1ccc(NC(=O)COc2cccc(Cl)c2)cc1,i
CCN(CC)CC#CC(C)(O)C(C)C (stereo unspecified),i
N#Cc1cc([N+](=O)[O-])cc(Br)c1N,i
Cc1ccc(CN2CCC(C(=O)N(CCO)Cc3ccccc3)CC2)cc1,i
CCCOc1ccc(/C=C/c2[nH]c(=O)[nH]c(=O)c2[N+](=O)[O-])cc1OC,i
COc1ccc(S(=O)(=O)N(CC(=O)N2CCCC2)c2cc(C)cc(C)c2)cc1OC,i
O=C(O)C1CCN(C(=O)c2ccc(F)cc2)CC1,+
O=C(NC1CCCCCCC1)c1ccccc1,i
CN1CCN(CCCOc2ccc(Cl)c(Cl)c2)CC1,i
O=[N+]([O-])c1ccc(CN2CCCCC2)cc1,i
COc1ccccc1C(=O)N1CCN(C(c2ccccc2)c2ccccc2)CC1,i
COc1ccc(-c2nc3ccccc3o2)cc1,i
O=[N+]([O-])c1ccc(OCCCCN2CCOCC2)cc1,+
COc1cc(OC)c(NC(=O)C(C)Oc2ccccc2)cc1Cl (stereo unspecified),i
SMILES,Algae TAG accum
COc1cc(CNC23CC4CC(CC(C4)C2)C3)cc2c1OCO2,i
O=C(CCC1CCCC1)Nc1ccc(Cl)cn1,i
CCN(CC)C(=O)C1CCCN(Cc2ccc(C)cc2)C1 (stereo unspecified),i
c1ccc(N2CCN(Cc3ccco3)CC2)cc1,i
Clc1ccc(OCCCN2CCOCC2)c(Br)c1,+
O=[N+]([O-])c1cccc(S(=O)(=O)Nc2cnn(Cc3ccc(Cl)cc3Cl)c2)c1,i
CC(=O)N(C)c1ccc(NC(=O)c2ccc(C(=O)Nc3ccc(N(C)C(C)=O)cc3)cc2)cc1,i
Brc1ccccc1OCCCN1CCOCC1,i
COc1cc(C)c(C)cc1S(=O)(=O)NCCN1CCOCC1,i
Cc1cc(C(C)(C)C)ccc1OCCOCCN1CCN(C)CC1,+
O=C(c1ccccc1F)N1CCC(c2ccccc2)CC1,i
C=CCn1c(SCC(=O)c2ccc([N+](=O)[O-])cc2)nnc1-c1ccc(OC)cc1,i
O=C(NC1CCCCCC1)c1cccc([N+](=O)[O-])c1,i
COCC(C)NC1C2CC3CC(C2)CC1C3 (stereo unspecified),i
Cc1ccc(N=C2NC(=O)CC(C(=O)Nc3ccc(F)cc3F)S2)cc1 (stereo unspecified),i
COc1cc(CNC2CCC(C)C2)cc(OC)c1 (stereo unspecified),i
C=CCSc1nnc(-c2ccncc2)o1,i
CCN1CCC(N2CCN(c3ccc(Cl)cc3)CC2)CC1,+
CN(CC(O)COCc1ccccc1)C1CCCCC1 (stereo unspecified),i
